Results filed as inconclusive are left out. Entries that show only a call come without a potency. The source holds several records for some structures; these can differ, active in one and inactive in another. The source made the active and inactive calls. Calls follow the shape of the full dose curve.
The compounds below were run against Acetylcholinesterase (Homo sapiens) (UniProt P22303) (assay: Acetylcholinesterase (AChE) small molecule antagonists: fluorescence cell-based qHTS assay (AID 1347398; also: nearly all actives have a fitted effect of over 50% in size; also: potency is read from the fitted curve at half-maximal effect)). Conditions: SH-SY5Y cells; Potency: AChE activity; outcome: AChE activity; series mostly up to 115 µM.
Sequence of Acetylcholinesterase (Homo sapiens) (P22303 whole entry, looked up): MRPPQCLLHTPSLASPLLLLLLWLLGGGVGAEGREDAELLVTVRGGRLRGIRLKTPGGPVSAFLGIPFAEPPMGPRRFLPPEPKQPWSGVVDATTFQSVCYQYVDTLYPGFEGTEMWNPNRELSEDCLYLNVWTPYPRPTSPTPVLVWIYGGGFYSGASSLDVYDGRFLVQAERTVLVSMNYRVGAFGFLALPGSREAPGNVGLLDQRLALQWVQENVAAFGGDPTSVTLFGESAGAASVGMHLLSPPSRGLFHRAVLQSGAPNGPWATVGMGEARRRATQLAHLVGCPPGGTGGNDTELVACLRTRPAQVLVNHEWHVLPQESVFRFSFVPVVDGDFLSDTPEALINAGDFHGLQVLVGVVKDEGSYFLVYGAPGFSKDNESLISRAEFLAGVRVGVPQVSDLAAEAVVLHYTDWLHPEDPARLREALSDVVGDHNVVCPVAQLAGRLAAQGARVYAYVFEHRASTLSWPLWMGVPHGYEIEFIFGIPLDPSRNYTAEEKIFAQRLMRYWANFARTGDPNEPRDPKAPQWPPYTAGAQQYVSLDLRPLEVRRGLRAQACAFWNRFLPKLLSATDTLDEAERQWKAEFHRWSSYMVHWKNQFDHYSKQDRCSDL
Outline: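 SH-SY5Y, 2,000 cells/well, attached overnight; cmpd 30 min 37 C; acetylthiocholine/Thiolite Green cocktail 40 min RT; fluorescence Ex/Em 490/520 nm.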
With `CC(C)CC(C)(C)C` the Potency was “inactive”.
For `CC(=O)CC(=O)N(C)C`, the Potency was “inactive”.
In the case of `O=C(NS(=O)(=O)/C=C/c1ccccc1)c1ccc(F)cc1Cl`, the Potency is reported as “inactive”.
`CCCCCCC(CO)CCCC` (stereo not drawn) was tested, and the Potency was “inactive”.
In the case of `COC(=O)c1ccc(O)cc1`, the Potency is reported as “inactive”.
In the case of `COc1ccc2c(c1)c(CC(=O)OCC(=O)O)c(C)n2C(=O)c1ccc(Cl)cc1`, the Potency is reported as “inactive”.
`O=Cc1ccccc1Cl` was tested, and the Potency was “inactive”.
In the case of `CN(C)CCCCl`, the Potency is reported as “inactive”.
For `Oc1ccccc1-c1nnco1`, the Potency was “inactive”.
For `CCC(C)n1ncn(-c2ccc(N3CCN(c4ccc(OC[C@H]5CO[C@](Cn6cncn6)(c6ccc(Cl)cc6Cl)O5)cc4)CC3)cc2)c1=O` (stereo partly drawn), the Potency was “inactive”.
With `O=C(O)CCc1ccccc1` the Potency was “inactive”.
With `CO[C@@]1(NC(=O)CSC[C@@H](N)C(=O)O)C(=O)N2C(C(=O)O)=C(CSc3nnnn3C)CS[C@@H]21` the Potency was “inactive”.
`FC(F)(Cl)C(F)(Cl)Cl` was tested, and the Potency was “inactive”.
With `CC(=O)/C=C/c1ccco1` the Potency was “inactive”.
For `O=[N+]([O-])c1ccc2nc[nH]c2c1`, the Potency was “inactive”.
`c1ccc(Nc2cccc3ccccc23)cc1` was tested, and the Potency was “inactive”.
With `CC(=O)N1CCN(c2ccc(O)cc2)CC1` the Potency was “inactive”.
For `CC(C)c1cc2c(cc1S(=O)(=O)O)[C@@]1(C)CCC[C@@](C)(C(=O)O)[C@@H]1CC2`, the Potency was “inactive”.
For `O=C1c2ccccc2C(=O)N1SC1CCCCC1`, the Potency was 22.4 µM (active) and inactive.
`O=C(O)c1cc(C(=O)O)cc(S(=O)(=O)O)c1` was tested, and the Potency was “inactive”.
With `COc1ccc(OC)c(N=Nc2c(O)ccc3ccccc23)c1` the Potency was “inactive”.
`C[C@H]1[C@H]2CC[C@H]3[C@@H]4CC=C5C[C@@H](N(C)C)CC[C@]5(C)[C@H]4CC[C@]23CN1C` was tested, and the Potency was “inactive”.
For `O=[N+]([O-])c1ccccc1CCO`, the Potency was “inactive”.
`CC(C)CCCCCCCOC(=O)c1ccc(C(=O)OCCCCCCCC(C)C)c(C(=O)OCCCCCCCC(C)C)c1` was tested, and the Potency was “inactive”.
`CCCCC(=O)OCC(=O)[C@H]1[C@H](C)C[C@H]2[C@@H]3C[C@H](F)C4=CC(=O)C=C[C@]4(C)[C@@]3(F)[C@@H](O)C[C@@]21C` was tested, and the Potency was “inactive”.
For `C=CCc1cc(OC)c(O)c(C(=O)NCCO)c1`, the Potency was “inactive”.
For `C=CCOc1cc(Cl)ccc1C(=O)NCCN(CC)CC`, the Potency was “inactive”.
With `C/C=C/CO` the Potency was “inactive”.

Each compound was assayed against Acetylcholinesterase (Homo sapiens) (UniProt P22303) (assay: Acetylcholinesterase (AChE) small molecule antagonists: enzyme-based qHTS assay with human liver microsomes (AID 1347399; also: nearly all actives have a fitted effect of over 60% in size)). Conditions: Potency: qHTS inhibition; outcome: qHTS inhibition; series mostly up to 115 µM.
Outline: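 Recombinant human AChE (50 mU/mL in the enzyme mix) and human liver microsomes (0.25 mg/mL final) were preincubated with compound and NADPH (0.25 mg/mL final) for 30 min at 37 C. Acetylthiocholine/DTNB was then added; thiocholine was read colorimetrically after 10 min at room temperature.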
With `CC(C)CC(C)(C)C` the Potency was “inactive”.
For `CC(=O)CC(=O)N(C)C`, the Potency was “inactive”.
In the case of `O=C(NS(=O)(=O)/C=C/c1ccccc1)c1ccc(F)cc1Cl`, the Potency is reported as “inactive”.
For `CCCCCCC(CO)CCCC` (stereo not drawn), the Potency was “inactive”.
`COC(=O)c1ccc(O)cc1` was tested, and the Potency was “inactive”.
With `COc1ccc2c(c1)c(CC(=O)OCC(=O)O)c(C)n2C(=O)c1ccc(Cl)cc1` the Potency was “inactive”.
With `Cc1cccc2c1cc1ccc3cccc4ccc2c1c34` the Potency was “inactive”.
In the case of `O=Cc1ccccc1Cl`, the Potency is reported as “inactive”.
`CN(C)CCCCl` was tested, and the Potency was “inactive”.
With `CCCCN(CCO)CCCC` the Potency was “inactive”.
`COc1ccc(CN(CCN(C)C)c2ccccn2)cc1` was tested, and the Potency was “inactive”.
`CCCCCCCCCCCCCCCCBr` was tested, and the activity change, negative = inhibition was 0.57% [at 23.6 µM] (inactive).
`Oc1ccccc1-c1nnco1` was tested, and the Potency was “inactive”.
`CCC(C)n1ncn(-c2ccc(N3CCN(c4ccc(OC[C@H]5CO[C@](Cn6cncn6)(c6ccc(Cl)cc6Cl)O5)cc4)CC3)cc2)c1=O` (stereo partly drawn) was tested, and the Potency was “inactive”.
`COc1ccc(-c2coc3cc(O)cc(O)c3c2=O)cc1` was tested, and the Potency was “inactive”.
In the case of `CC(=O)OCC(=O)[C@@]1(O)[C@H](C)C[C@H]2[C@@H]3CCC4=CC(=O)C=C[C@]4(C)[C@@]3(F)[C@@H](O)C[C@@]21C`, the Potency is reported as “inactive”.
In the case of `O=C(O)CCc1ccccc1`, the Potency is reported as “inactive”.
In the case of `CO[C@@]1(NC(=O)CSC[C@@H](N)C(=O)O)C(=O)N2C(C(=O)O)=C(CSc3nnnn3C)CS[C@@H]21`, the Potency is reported as “inactive”.
`CCOc1cccc(-n2cc(C(=O)N3CCN(c4cc(C(=O)O)c5ccccc5c4)CC3)nc2-c2ccc(C)cc2)c1` was tested, and the Potency was “inactive”.
In the case of `FC(F)(Cl)C(F)(Cl)Cl`, the Potency is reported as “inactive”.
`CC(=O)/C=C/c1ccco1` was tested, and the Potency was “inactive”.
With `O=[N+]([O-])c1ccc2nc[nH]c2c1` the Potency was “inactive”.
With `c1ccc(Nc2cccc3ccccc23)cc1` the Potency was “inactive”.
In the case of `C=C[Si](OC(=C)C)(OC(=C)C)OC(=C)C`, the Potency is reported as “inactive”.
`CC(=O)N1CCN(c2ccc(O)cc2)CC1` was tested, and the Potency was “inactive”.
`CC(C)c1cc2c(cc1S(=O)(=O)O)[C@@]1(C)CCC[C@@](C)(C(=O)O)[C@@H]1CC2` was tested, and the Potency was “inactive”.
`O=S(=O)(O)c1cc(Cl)c(Cl)cc1Cl` was tested, and the Potency was “inactive”.
With `O=C1c2ccccc2C(=O)N1SC1CCCCC1` the Potency was “inactive”.
In the case of `O=C(O)c1cc(C(=O)O)cc(S(=O)(=O)O)c1`, the Potency is reported as “inactive”.
For `COc1ccc(OC)c(N=Nc2c(O)ccc3ccccc23)c1`, the Potency was “inactive”.
In the case of `CC(C)(c1ccccc1)c1ccccc1`, the Potency is reported as “inactive”.
With `C[C@H]1[C@H]2CC[C@H]3[C@@H]4CC=C5C[C@@H](N(C)C)CC[C@]5(C)[C@H]4CC[C@]23CN1C` the Potency was “inactive”.
With `O=[N+]([O-])c1ccccc1CCO` the Potency was “inactive”.
`CC(C)CCCCCCCOC(=O)c1ccc(C(=O)OCCCCCCCC(C)C)c(C(=O)OCCCCCCCC(C)C)c1` was tested, and the Potency was “inactive”.
With `CC(C)(CO)[C@@H](O)C(=O)NCCC(=O)O` the Potency was “inactive”.
With `CCCCC(=O)OCC(=O)[C@H]1[C@H](C)C[C@H]2[C@@H]3C[C@H](F)C4=CC(=O)C=C[C@]4(C)[C@@]3(F)[C@@H](O)C[C@@]21C` the Potency was “inactive”.
In the case of `C=CCc1cc(OC)c(O)c(C(=O)NCCO)c1`, the Potency is reported as “inactive”.
For `C=CCOc1cc(Cl)ccc1C(=O)NCCN(CC)CC`, the Potency was “inactive”.
With `c1cc(-c2ccncc2)ccn1` the Potency was “inactive”.
In the case of `C/C=C/CO`, the Potency is reported as “inactive”.
